PubChem BioAssay (Tox21)
Inconclusive results are not listed. Activity calls are given as the source filed them. Unless noted, the call rests on the fitted dose curve; in most records, active means well fitted curve in the direction sought with a large enough effect in the repeat runs; inconclusive means weak or mixed curves; inactive means no such curve, though single readings can be large; an effect the other way counts as inactive or inconclusive.

Key:
[1] = qHTS assay to identify small molecule antagonists of the retinoid-related orphan receptor gamma (ROR-gamma) signaling pathway - cell viability counter screen (AID 1159520); further: on the % scale 0 is the no-effect control and ±100 the full control effect; nearly all actives have a fitted effect of over 50% in size
In short: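 Cytotoxicity was read from cellular ATP (CellTiter-Glo luminescence) after 16 hr at 37 C with 1 uM doxycycline induction. The inducer was added 2 hr after compound transfer to Tet-on ROR gamma CHO cells.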

[2] = target: Nuclear receptor ROR-gamma (Homo sapiens) (UniProt P51449); test: qHTS assay to identify small molecule antagonists of the retinoid-related orphan receptor gamma (ROR-gamma) signaling pathway (AID 1159521; further: nearly all actives have a fitted effect of over 50% in size; further: potency means the concentration at half of the fitted maximal effect)
In short: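 CHO cells expressing RORγ under a TET-on promoter, luciferase under RORE control. Dox 1 uM final, 16 h; compounds added 2 h prior. Luminescence decrease measured.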

[3] = qHTS assay to identify small molecule agonists of the AP-1 signaling pathway - cell viability counter screen (AID 1159525; calls by dose curve; further: nearly all actives have a fitted effect of over 55% in size)
In short: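 Intracellular ATP by Cell Titer Glo luminescence (30 min, RT) in the same ME-180 AP-1-bla wells after the 5 h compound exposure at 37 °C. Normalised to tetra n-octyl ammonium bromide and DMSO controls.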

[4] = qHTS assay to identify small molecule agonists of the AP-1 signaling pathway (AID 1159526; calls by dose curve; further: on the % scale 0 is the no-effect control and ±100 the full control effect)
[5] = qHTS assay to identify small molecule agonists of the RXR signaling pathway - cell viability counter screen (AID 1159529); further: series mostly up to about 77 µM; on the % scale 0 is the no-effect control and ±100 the full control effect; nearly all actives have a fitted effect of over 50% in size
In short: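 Same-well viability check after the LiveBLAzer FRET read: CellTiter-Glo added, luminescence measured after 30 min at room temperature. Reporter HEK 293T cells had been treated with compounds for 16 hr following a 5 hr preincubation.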

[6] = qHTS assay to identify small molecule antagonists of the retinoid acid receptor (RAR) signaling pathway - cell viability counter screen (AID 1159551); further: on the % scale 0 is the no-effect control and ±100 the full control effect; nearly all actives have a fitted effect of over 35% in size
In short: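 C3RL4 RARE-luciferase line; cpds + retinol 1 uM final, 6 h, 37 C/5% CO2; CellTiter-Glo ATP luminescence, 30 min RT.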

[7] = qHTS assay to identify small molecule antagonists of the retinoic acid receptor (RAR) signaling pathway (AID 1159552; further: on the % scale 0 is the no-effect control and ±100 the full control effect; nearly all actives have a fitted effect of over 50% in size)
In short: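 Readout: luciferase luminescence, 30 min post-reagent at RT. Setup: C3RL4 RARE reporter cells, compounds plus retinol 1 uM final, 6 hr incubation at 37 C and 5% CO2.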

[8] = target: Retinoic acid receptor RXR-alpha (Homo sapiens) (UniProt P19793); test: qHTS assay to identify small molecule agonists of the RXR signaling pathway (AID 1159527; calls by dose curve; further: on the % scale 0 is the no-effect control and ±100 the full control effect; nearly all actives have a fitted effect of over 35% in size)
Sequence of Retinoic acid receptor RXR-alpha (Homo sapiens) (P19793 whole entry, looked up): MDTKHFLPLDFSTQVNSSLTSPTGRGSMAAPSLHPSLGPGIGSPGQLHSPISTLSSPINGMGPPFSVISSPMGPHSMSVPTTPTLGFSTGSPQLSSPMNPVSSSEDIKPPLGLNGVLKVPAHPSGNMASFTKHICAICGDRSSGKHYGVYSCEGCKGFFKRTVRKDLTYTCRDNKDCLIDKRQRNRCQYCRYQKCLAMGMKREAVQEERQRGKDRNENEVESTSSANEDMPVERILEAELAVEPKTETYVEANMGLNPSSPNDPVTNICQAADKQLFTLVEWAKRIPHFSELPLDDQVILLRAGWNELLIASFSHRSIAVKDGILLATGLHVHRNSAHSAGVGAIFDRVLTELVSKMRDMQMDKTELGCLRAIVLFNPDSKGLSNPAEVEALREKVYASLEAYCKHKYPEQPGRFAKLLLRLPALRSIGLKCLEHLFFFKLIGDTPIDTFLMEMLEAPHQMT
In short: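 Beta-lactamase reporter assay, agonist format. Engineered HEK 293T line, charcoal-stripped FBS at 2%, overnight (16 hr) exposure, fluorescence at 460 and 530 nm after 405 nm excitation.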

[9] = qHTS assay to identify small molecule agonists of the peroxisome proliferator-activated receptor delta (PPARd) signaling pathway - cell viability counter screen (AID 743211); further: on the % scale 0 is the no-effect control and ±100 the full control effect; nearly all actives have a fitted effect of over 55% in size
In short: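 Luminescent ATP viability assay (CellTiter-Glo, 30 min RT) in UAS-bla HEK293H cells carrying the PPAR delta reporter construct, 3000 cells/well, after a 17 h compound treatment at 37 C.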

[10] = target: Peroxisome proliferator-activated receptor delta (Homo sapiens) (UniProt Q03181); test: qHTS assay to identify small molecule agonists of the peroxisome proliferator-activated receptor delta (PPARd) signaling pathway (AID 743212; calls by dose curve; further: on the % scale 0 is the no-effect control and ±100 the full control effect)
Sequence of Peroxisome proliferator-activated receptor delta (Homo sapiens) (Q03181 whole entry, looked up): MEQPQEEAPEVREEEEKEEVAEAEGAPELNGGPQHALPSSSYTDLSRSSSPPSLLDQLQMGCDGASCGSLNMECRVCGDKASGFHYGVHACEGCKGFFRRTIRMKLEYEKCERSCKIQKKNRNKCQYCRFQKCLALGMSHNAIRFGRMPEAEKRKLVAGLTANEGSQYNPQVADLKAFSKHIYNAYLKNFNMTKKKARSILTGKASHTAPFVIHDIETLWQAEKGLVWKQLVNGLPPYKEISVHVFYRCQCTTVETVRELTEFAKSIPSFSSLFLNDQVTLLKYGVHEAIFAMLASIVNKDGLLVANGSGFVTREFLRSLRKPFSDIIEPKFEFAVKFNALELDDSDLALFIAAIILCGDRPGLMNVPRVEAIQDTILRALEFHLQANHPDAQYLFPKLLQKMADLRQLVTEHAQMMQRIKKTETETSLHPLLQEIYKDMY
In short: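 Steps: seed PPARd-bla HEK293H cells; incubate 5 h, 37 C, 5% CO2; add compounds in DMSO; incubate, 37 C; add LiveBLAzer B/G FRET substrate; hold 2 h at room temperature; measure fluorescence.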

[11] = qHTS assay to identify small molecule antagonists of the peroxisome proliferator-activated receptor delta (PPARd) signaling pathway - cell viability counter screen (AID 743213)
In short: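 HEK293H cells with the PPARd UAS-bla reporter, co-treated 17 h at 37 C with compounds and L165041 (300 nM final), were lysed with CellTiter-Glo. Luminescence indicated viable cell content.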

[12] = target: Peroxisome proliferator-activated receptor delta (Homo sapiens) (UniProt Q03181); test: qHTS assay to identify small molecule antagonists of the peroxisome proliferator-activated receptor delta (PPARd) signaling pathway (AID 743215; active means well fitted inhibition curve with a large enough effect in the signal ratio in the repeat runs, not every such curve was filed as active; the % refers to the signal ratio;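 further: cells stimulated with agonist L165041 at 300 nM final during compound exposure; series mostly up to about 62 µM; on the % scale 0 is the no-effect control and ±100 the full control effect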)
In short: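 HEK293H GeneBLAzer PPARd UAS-bla reporter cells; cpd + L165041 300 nM final, 17 h 37 C; LiveBLAzer B/G FRET substrate 2 h RT; fluorescence intensity read-out. Antagonist mode.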

[13] = qHTS assay to identify small molecule agonists of the farnesoid-X-receptor (FXR) signaling pathway - cell viability counter screen (AID 743218); further: on the % scale 0 is the no-effect control and ±100 the full control effect; nearly all actives have a fitted effect of over 45% in size
In short: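 Luminescence from CellTiter-Glo, read after 30 min at RT, reports viability of GeneBLAzer FXR-UAS-bla HEK 293T cells treated 16 h with compounds in the wells used for the beta-lactamase reporter.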

[14] = target: Bile acid receptor (Homo sapiens) (UniProt Q96RI1); test: qHTS assay to identify small molecule agonists of the farnesoid-X-receptor (FXR) signaling pathway (AID 743220; active means well fitted activation curve with a large enough effect in the signal ratio in the repeat runs, not every such curve was filed as active; the % refers to the signal ratio; further: on the % scale 0 is the no-effect control and ±100 the full control effect)
Sequence of Bile acid receptor (Homo sapiens) (Q96RI1 whole entry, looked up): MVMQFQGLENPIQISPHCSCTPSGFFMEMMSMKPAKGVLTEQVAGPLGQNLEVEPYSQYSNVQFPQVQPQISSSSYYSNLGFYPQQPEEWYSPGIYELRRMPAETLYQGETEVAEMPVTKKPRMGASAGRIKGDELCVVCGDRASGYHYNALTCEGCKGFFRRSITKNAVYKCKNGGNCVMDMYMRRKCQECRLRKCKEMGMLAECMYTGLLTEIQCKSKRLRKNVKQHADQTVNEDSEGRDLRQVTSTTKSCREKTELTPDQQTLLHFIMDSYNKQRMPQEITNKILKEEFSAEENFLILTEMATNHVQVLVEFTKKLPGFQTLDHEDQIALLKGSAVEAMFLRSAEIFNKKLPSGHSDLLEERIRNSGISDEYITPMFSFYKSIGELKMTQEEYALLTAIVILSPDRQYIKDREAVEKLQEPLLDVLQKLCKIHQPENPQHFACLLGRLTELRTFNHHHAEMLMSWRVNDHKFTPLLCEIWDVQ
In short: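 FXR-UAS-bla HEK 293T cells carrying a UAS-driven beta-lactamase reporter were plated for 5 h at 37C/5% CO2, then exposed to DMSO-dissolved Tox21 10K compounds for 16 h at 37C. A LiveBLAzer B/G FRET substrate was loaded for 2 h at room temperature before fluorescence reading.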

[15] = target: Vitamin D3 receptor (Homo sapiens) (UniProt P11473); test: qHTS assay to identify small molecule agonists of the vitamin D receptor (VDR) signaling pathway (AID 743222; calls by dose curve; further: on the % scale 0 is the no-effect control and ±100 the full control effect)
Sequence of Vitamin D3 receptor (Homo sapiens) (P11473 whole entry, looked up): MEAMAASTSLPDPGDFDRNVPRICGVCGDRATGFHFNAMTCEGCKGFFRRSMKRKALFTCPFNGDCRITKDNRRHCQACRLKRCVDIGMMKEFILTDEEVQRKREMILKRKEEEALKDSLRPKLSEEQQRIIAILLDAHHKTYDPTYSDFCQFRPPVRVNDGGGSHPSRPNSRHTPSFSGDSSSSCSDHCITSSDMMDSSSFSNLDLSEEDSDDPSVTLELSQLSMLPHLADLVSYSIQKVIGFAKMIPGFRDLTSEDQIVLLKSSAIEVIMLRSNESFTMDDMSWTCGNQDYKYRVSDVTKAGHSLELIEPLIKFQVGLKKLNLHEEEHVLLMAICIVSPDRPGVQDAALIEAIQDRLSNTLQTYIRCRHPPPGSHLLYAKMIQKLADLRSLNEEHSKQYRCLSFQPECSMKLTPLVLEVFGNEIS
In short: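 Beta-lactamase reporter readout (LiveBLAzer B/G FRET, 2 h RT) in VDR-bla cells after 16 h compound treatment at 37C, 5% CO2; cells pre-incubated 4 h before pin transfer of DMSO solutions.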

[16] = target: Vitamin D3 receptor (Homo sapiens) (UniProt P11473); test: qHTS assay to identify small molecule antagonists of the vitamin D receptor (VDR) signaling pathway (AID 743223; active means well fitted inhibition curve with a large enough effect in the signal ratio in the repeat runs, not every such curve was filed as active; the % refers to the signal ratio; further: on the % scale 0 is the no-effect control and ±100 the full control effect)
In short: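 Agonist 1alpha,25-dihydroxyvitamin D3 (3 nM in well) was added with each compound to VDR-bla cells preincubated 4 h. Cells stood 16 h at 37C, then FRET substrate 2 h at room temperature; fluorescence intensity recorded.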

[17] = qHTS assay to identify small molecule agonists of the vitamin D receptor (VDR) signaling pathway - cell viability counter screen (AID 743224)
In short: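 Cytotoxicity counter screen: VDR-bla cells, 16 h compound exposure at 37C, 5% CO2; CellTiter-Glo luminescence, 30 min RT, same wells as bla read.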

[18] = qHTS assay to identify small molecule antagonists of the vitamin D receptor (VDR) signaling pathway - cell viability counter screen (AID 743225)
In short: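 Luminescent cell viability (CellTiter-Glo) in VDR-bla HEK 293T cells after 16 h compound exposure at 37C in the presence of 3 nM final 1-alpha,25-dihydroxy vitamin D3.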

[19] = target: Bile acid receptor (Homo sapiens) (UniProt Q96RI1); test: qHTS assay to identify small molecule antagonists of the farnesoid-X-receptor (FXR) signaling pathway (AID 743217; active means well fitted inhibition curve with a large enough effect in the signal ratio in the repeat runs, not every such curve was filed as active; the % refers to the signal ratio; further: on the % scale 0 is the no-effect control and ±100 the full control effect)
In short: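 Read-out: beta-lactamase FRET fluorescence (LiveBLAzer B/G substrate, 2 h, room temperature) in GeneBLAzer FXR-UAS-bla HEK 293T cells. Compounds were co-dosed with 50 uM chenodeoxycholic acid (final) and incubated 16 h at 37 °C.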

[20] = qHTS assay to identify small molecule antagonists of the farnesoid-X-receptor (FXR) signaling pathway - cell viability counter screen (AID 743221; active means well fitted cell-killing curve with a large enough effect in the repeat runs, not every such curve was filed as active)
In short: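 In GeneBLAzer FXR-UAS-bla HEK 293T cells stimulated with 50 uM chenodeoxycholic acid (final), compounds acted for 16 h at 37 C. Viability was assessed afterwards by CellTiter-Glo luminescence.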

ClC(c1ccccc1)(c1ccccc1)c1ccccc1
inactive: Potency [1] | Potency [2] | Potency [3] | Potency [4] | Potency [5] | Potency [6] | Potency [7]

Clc1ccc2c(Cl)ccnc2c1
inactive: Potency [1] | Potency [2] | Potency [3] | Potency [4] | Potency [8] | Potency [5] | Potency [7]

CSc1ccc(O)cc1C
active: Potency [2] 43.3 µM
inactive: Potency [1]

O=C1c2ccccc2C(=O)c2c(Cl)cccc21
inactive: Potency [1] | Potency [2] | Potency [3] | Potency [4] | Potency [8] | Potency [6] | Potency [7]

CC(C=O)c1ccccc1 (configuration not stated)
inactive: Potency [1] | Potency [2] | Potency [3] | Potency [4] | Potency [8] | Potency [5] | Potency [6] | Potency [7]

O=c1cc[nH]cc1
inactive: Potency [1] | Potency [2] | Potency [3] | Potency [4] | Potency [5] | Potency [6]

Nc1ccc(F)c([N+](=O)[O-])c1
inactive: Potency [1] | Potency [2] | Potency [3] | Potency [4] | Potency [8] | Potency [5] | Potency [6]

O=C1OCc2ccccc21
inactive: Potency [1] | Potency [2] | Potency [3] | Potency [4] | Potency [8] | Potency [5] | Potency [6]

O=[N+]([O-])c1ccc(CO)cc1
inactive: Potency [1] | Potency [2] | Potency [3] | Potency [4] | Potency [8] | Potency [5] | Potency [6] | Potency [7]

Cc1ccc2sc3cccc(C)c3c2c1
inactive: Potency [1] | Potency [2] | Potency [3] | Potency [4] | Potency [8] | Potency [6]

CC/C=C(\C)C=O
inactive: Potency [1] | Potency [2] | Potency [3] | Potency [4] | Potency [8] | Potency [5]

Nc1cc([N+](=O)[O-])cc(Cl)c1O
inactive: Potency [1] | Potency [2] | Potency [3] | Potency [4] | Potency [8] | Potency [5] | Potency [6] | Potency [7]

C/C(=N\[Si](C)(C)C)O[Si](C)(C)C
inactive: Potency [1] | Potency [2] | Potency [3] | Potency [4] | Potency [8] | Potency [5] | Potency [6]

CC1(C)[C@H](C(=O)OCc2cccc(Oc3ccccc3)c2)[C@@H]1C=C(Cl)Cl
inactive: Potency [1] | Potency [2] | Potency [3] | Potency [4] | Potency [8] | Potency [5]

O=c1[nH]cccc1O
inactive: Potency [1] | Potency [2] | Potency [3] | Potency [4] | Potency [8] | Potency [5] | Potency [6] | Potency [7]

SC1CCCCC1
inactive: Potency [9] | outcome [10] | Potency [11] | Potency [12] | Potency [13] | outcome [14] | outcome [15] | Potency [16] | Potency [17] | Potency [18] | Potency [1] | Potency [2] | Potency [3] | Potency [4] | Potency [8] | Potency [5]

CCCC(C)C=O (configuration not stated)
inactive: Potency [1] | Potency [2] | Potency [3] | Potency [4] | Potency [8] | Potency [5] | Potency [6]

C=CC(=O)OCCOC1C2CCC1C1CC=CC12 (configuration not stated)
inactive: activity, negative = cytotoxicity [1] 1.32% [at 19 µM] | activity change, negative = inhibition [2] 0.993% [at 19 µM] | viability change, negative = cytotoxic [3] -20.2% [at 15.8 µM] | activation [4] -3.6% [at 15.8 µM] | activity change, negative = cytotoxicity [5] -24% [at 15.8 µM]

Cn1ccnc1
inactive: Potency [1] | Potency [2] | Potency [3] | Potency [4] | Potency [8] | Potency [5] | Potency [6]

NC(=O)c1ccccc1Cl
inactive: Potency [1] | Potency [2] | Potency [3] | Potency [4] | Potency [8] | Potency [5] | Potency [6]

CC(C)=CCC[C@H](C)CC=O
inactive: Potency [1] | Potency [2] | Potency [3] | Potency [4] | Potency [8] | Potency [5] | Potency [6]

CCN(CC)c1ccc(C=O)cc1
inactive: Potency [1] | Potency [2] | Potency [3] | Potency [4] | Potency [5] | Potency [6] | Potency [7]

CCCCCCCCCCCCS(=O)(=O)Cl
inactive: activity, negative = cytotoxicity [1] -7.74% [at 19 µM] | activity change, negative = inhibition [2] 0.574% [at 19 µM] | viability change, negative = cytotoxic [3] -17.5% [at 15.8 µM] | activation [4] -7.42% [at 15.8 µM] | activation [8] -13.1% [at 15.8 µM] | activity, negative = inhibition [7] -0.011% [at 19 µM]

CC(CC(C)(C)C)CC(C)(C)CC(C)(C)C (configuration not stated)
inactive: Potency [1] | Potency [2] | Potency [3] | Potency [4] | Potency [5] | Potency [6]

CCC(=O)OC/C=C(\C)CCC=C(C)C
inactive: Potency [1] | Potency [2] | Potency [3] | Potency [4] | Potency [8] | Potency [5]

COc1c(Br)cc(Br)c(C)c1Br
inactive: Potency [9] | Potency [11] | Potency [19] | Potency [13] | outcome [14] | Potency [20] | outcome [15] | Potency [17] | Potency [18] | Potency [1] | Potency [2] | Potency [3] | Potency [4] | Potency [8] | Potency [5] | Potency [6]

C=CC(C)(C)O
inactive: Potency [1] | Potency [2] | Potency [3] | Potency [4] | Potency [8] | Potency [5] | Potency [6]
